The source made the active and inactive calls. The calls were made as follows: active = hit-call score of the fitted dose curve at least 0.9, where 1 is the maximum; inactive = score below 0.9.
Key:
Settings in all cases: mRNA level, 48 h; actives raise or lower the signal
[1] = read-out: Nuclear factor erythroid 2-related factor 2 (Homo sapiens) (UniProt Q16236); assay: LTEA_HepaRG_NFE2L2: Life Technologies and Expression Analysis (LTEA) Assay for Nuclear factor erythroid 2-related factor 2 (NFE2L2) Transcription Factor using HepaRG (AID 2283527)
How it was run: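 Differentiated human HepaRG cells, serum-free induction medium, exposed 48 h in duplicate to eight half-log concentrations up to 100 uM in 0.5% DMSO. NFE2L2 mRNA by Fluidigm TaqMan qRT-PCR, normalised to ACTB, GAPDH, POLR2A; bidirectional change versus DMSO.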

[2] = read-out: succinate dehydrogenase complex iron sulfur subunit B (SDHB), SDHB (gene 6390); assay: LTEA_HepaRG_SDHB: Life Technologies and Expression Analysis (LTEA) Assay for succinate dehydrogenase complex iron sulfur subunit B (SDHB) using HepaRG (AID 2283528)
How it was run: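 SDHB transcript level read by TaqMan qRT-PCR, housekeeping-normalised (ACTB, GAPDH, POLR2A), after 48 h chemical treatment of plated HepaRG cells; eight concentrations top 100 uM, half-log steps, 0.5% DMSO, duplicates; fitted both directions against DMSO.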

[3] = read-out: Signal transducer and activator of transcription 3 (Homo sapiens) (UniProt P40763); assay: LTEA_HepaRG_STAT3: Life Technologies and Expression Analysis (LTEA) Assay for Signal transducer and activator of transcription (STAT3) using HepaRG (AID 2283529)
How it was run: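 Differentiated HepaRG cells, serum-free induction medium, dosed 48 h in duplicate, 8 half-log concentrations from 100 uM in 0.5% DMSO. STAT3 mRNA by qRT-PCR, normalised to ACTB, GAPDH, POLR2A; bidirectional fit versus DMSO.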

[4] = read-out: solute carrier (SLCO1B1), SLCO1B1 (gene 10599); assay: LTEA_HepaRG_SLCO1B1: Life Technologies and Expression Analysis (LTEA) Assay for solute carrier (SLCO1B1) using HepaRG (AID 2283530)
How it was run: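 Differentiated human HepaRG cells, plated 48 h, switched to serum-free induction medium and exposed in duplicate for 48 h to 8 half-log concentrations (top 100 uM) in 0.5% DMSO. SLCO1B1 mRNA by TaqMan qRT-PCR, normalized to ACTB/GAPDH/POLR2A.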

[5] = read-out: sulfotransferase 2A1 (SULT2A1), SULT2A1 (gene 6822); assay: LTEA_HepaRG_SULT2A1: Life Technologies and Expression Analysis (LTEA) Assay for sulfotransferase 2A1 (SULT2A1) using HepaRG (AID 2283531)
How it was run: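 Differentiated human HepaRG cells in serum-free induction medium were exposed for 48 h to eight half-log concentrations (top 100 uM, 0.5% DMSO). SULT2A1 mRNA was measured by qRT-PCR, normalized to ACTB, GAPDH and POLR2A, and fitted bidirectionally against DMSO.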

[6] = read-out: Transforming Growth Factor (TGFA), TGFA (gene 7039); assay: LTEA_HepaRG_TGFA: Life Technologies and Expression Analysis (LTEA) Assay for Transforming Growth Factor (TGFA) using HepaRG (AID 2283532)
How it was run: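 Differentiated HepaRG cells exposed 48 hours in serum-free induction medium, 0.5% DMSO vehicle, 8-point half-log series from 100 uM, in duplicate. TGFA mRNA by TaqMan qRT-PCR, normalised to ACTB, GAPDH, POLR2A; bidirectional fit versus DMSO.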

[7] = read-out: Transforming Growth Factor (TGFB1), TGFB1 (gene 7040); assay: LTEA_HepaRG_TGFB1: Life Technologies and Expression Analysis (LTEA) Assay for Transforming Growth Factor (TGFB1) Transporter using HepaRG (AID 2283533)
How it was run: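 Differentiated human HepaRG cells in serum-free induction medium were exposed in duplicate for 48 h to eight concentrations (top 100 uM, half-log steps, 0.5% DMSO). TGFB1 mRNA was quantified by qRT-PCR, normalized to ACTB, GAPDH, POLR2A, and fitted bidirectionally against DMSO.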

TIMP1, TIMP1 (gene 7076) = assay: LTEA_HepaRG_TIMP1: Life Technologies and Expression Analysis (LTEA) Assay for TIMP1 using HepaRG (AID 2283534)
How it was run: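 Differentiated human HepaRG cells in serum-free induction medium were exposed 48 h to chemicals (8 half-log concentrations, top 100 uM, 0.5% DMSO). TIMP1 mRNA was quantified by TaqMan qRT-PCR, normalized to ACTB/GAPDH/POLR2A; bidirectional fit versus DMSO.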

[8] = read-out: Tumor necrosis factor receptor 1 (TNFRSF1A), TNFRSF1A (gene 7132); assay: LTEA_HepaRG_TNFRSF1A: Life Technologies and Expression Analysis (LTEA) Assay for Tumor necrosis factor receptor 1 (TNFRSF1A) using HepaRG (AID 2283535)
How it was run: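 Differentiated human HepaRG cells were exposed in duplicate for 48 h in serum-free induction medium to eight concentrations (top 100 uM, half-log steps, 0.5% DMSO). TNFRSF1A mRNA was quantified by qRT-PCR, normalized to ACTB, GAPDH and POLR2A, then fitted bidirectionally against DMSO.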

[9] = read-out: Thyroid Hormone Responsive (THRSP), THRSP (gene 7069); assay: LTEA_HepaRG_THRSP: Life Technologies and Expression Analysis (LTEA) Assay for Thyroid Hormone Responsive (THRSP) using HepaRG (AID 2283536)
How it was run: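 Differentiated HepaRG cells treated 48 h in serum-free induction medium with 8 half-log concentrations up to 100 uM (0.5% DMSO), duplicates. THRSP mRNA by TaqMan qRT-PCR normalised to ACTB, GAPDH, POLR2A; bidirectional fit versus DMSO.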

Measured: AC50

Sequence of Signal transducer and activator of transcription 3 (Homo sapiens) (P40763 whole entry, looked up): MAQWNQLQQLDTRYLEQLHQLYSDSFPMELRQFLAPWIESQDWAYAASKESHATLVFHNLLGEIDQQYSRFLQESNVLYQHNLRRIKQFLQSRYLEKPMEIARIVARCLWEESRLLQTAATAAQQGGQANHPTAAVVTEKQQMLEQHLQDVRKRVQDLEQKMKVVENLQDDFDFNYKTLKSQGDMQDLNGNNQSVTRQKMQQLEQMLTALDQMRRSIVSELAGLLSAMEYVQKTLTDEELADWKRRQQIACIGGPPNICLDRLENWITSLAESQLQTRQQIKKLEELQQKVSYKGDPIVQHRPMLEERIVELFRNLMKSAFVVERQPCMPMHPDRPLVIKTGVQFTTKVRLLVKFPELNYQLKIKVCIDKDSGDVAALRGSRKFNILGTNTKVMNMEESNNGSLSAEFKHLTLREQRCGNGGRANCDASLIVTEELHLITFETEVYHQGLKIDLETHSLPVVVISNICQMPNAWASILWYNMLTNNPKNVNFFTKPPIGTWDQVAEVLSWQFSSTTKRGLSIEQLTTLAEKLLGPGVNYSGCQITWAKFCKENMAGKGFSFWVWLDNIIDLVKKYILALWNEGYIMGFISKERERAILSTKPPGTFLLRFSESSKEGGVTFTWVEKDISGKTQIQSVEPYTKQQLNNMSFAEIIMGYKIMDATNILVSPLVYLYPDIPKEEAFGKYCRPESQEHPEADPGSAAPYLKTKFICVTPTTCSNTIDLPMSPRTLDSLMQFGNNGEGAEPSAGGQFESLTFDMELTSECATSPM
Sequence of Nuclear factor erythroid 2-related factor 2 (Homo sapiens) (Q16236 whole entry, looked up): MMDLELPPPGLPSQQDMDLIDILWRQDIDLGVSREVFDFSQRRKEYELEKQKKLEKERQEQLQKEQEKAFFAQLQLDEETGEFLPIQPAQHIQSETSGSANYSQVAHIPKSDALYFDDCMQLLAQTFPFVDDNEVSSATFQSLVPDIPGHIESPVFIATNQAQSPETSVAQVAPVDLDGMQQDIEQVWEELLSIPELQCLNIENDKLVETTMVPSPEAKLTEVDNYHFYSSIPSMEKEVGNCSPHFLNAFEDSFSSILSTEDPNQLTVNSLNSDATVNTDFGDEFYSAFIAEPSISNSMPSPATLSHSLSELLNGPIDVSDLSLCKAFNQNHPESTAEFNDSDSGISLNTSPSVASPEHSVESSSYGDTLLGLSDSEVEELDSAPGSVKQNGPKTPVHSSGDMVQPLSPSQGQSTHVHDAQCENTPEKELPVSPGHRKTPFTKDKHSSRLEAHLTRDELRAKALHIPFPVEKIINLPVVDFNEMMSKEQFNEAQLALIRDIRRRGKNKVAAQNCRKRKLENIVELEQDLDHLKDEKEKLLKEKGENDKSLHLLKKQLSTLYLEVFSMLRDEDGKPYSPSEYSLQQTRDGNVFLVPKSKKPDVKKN

Nc1ccc(-c2ccc(N)cc2)cc1
inactive: all assays above

ClC(Cl)=C(c1ccc(Cl)cc1)c1ccc(Cl)cc1
active: [5] 12 µM | [9] 77.6 µM
inactive: all other assays above

CCCN(CCC)N=O
inactive: all assays above

CC(C)C(=O)OCC(C)(C)C(OC(=O)C(C)C)C(C)C (stereo not given)
inactive: all assays above

O=C(NC(=O)c1c(F)cccc1F)Nc1cc(Cl)c(OC(F)(F)C(F)F)c(Cl)c1
active: [3] 9.92 µM | [9] 9.92 µM
inactive: all other assays above

C[C@]12CCC(=O)C=C1CC[C@@H]1[C@@H]2CC[C@@]2(C)[C@H]1CC[C@]2(C)O
active: [7] 45.8 µM | [8] 45.8 µM | [9] 0.81 µM
inactive: all other assays above

Clc1ccc(C(c2ccccc2Cl)C(Cl)(Cl)Cl)cc1 (stereo not given)
active: [9] 55.8 µM
inactive: all other assays above

CCCCCCOC(=O)c1ccccc1C(=O)OCCCCCC
inactive: all assays above

O=NN(c1ccccc1)c1ccccc1
active: [8] 80.2 µM
inactive: all other assays above

O=C(O)C(F)(F)C(F)(F)C(F)(F)C(F)(F)C(F)(F)C(F)(F)C(F)(F)C(F)(F)F
inactive: [2] | [3] | TIMP1, TIMP1 (gene 7076) | [8]
active: [1] 74.9 µM | [4] 90.8 µM | [5] 77.4 µM | [6] 67.1 µM | [7] 73.5 µM | [9] 58.6 µM

CCCCCCCCCC[N+](C)(C)CCCCCCCCCC
active: [1] 75 µM | [5] 80.9 µM | TIMP1, TIMP1 (gene 7076) 10.3 µM | [8] 79.3 µM | [9] 24.5 µM
inactive: [2] | [3] | [4] | [6] | [7]

O=C(N[C@H]1CN2CCC1CC2)c1cc2ccoc2cn1
inactive: all assays above

Cc1ccccc1O
inactive: all assays above

CCC(C)(CC)c1cc(NC(=O)c2c(OC)cccc2OC)on1
active: [1] 14.9 µM | [7] 50 µM | [9] 41.2 µM
inactive: all other assays above

c1ccc(-c2ccccc2)cc1
inactive: all assays above

CC(C)(c1ccccc1)c1ccc(O)cc1
active: [9] 78.2 µM
inactive: all other assays above

From PubChem BioAssay (EPA / NIEHS)
